According to PubChem BioAssay (NCI):
About 83,000 compounds went through this panel and 20% of them were active in at least one assay; those are over-represented in the sample as a whole.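 In brief: 96-well plates, 48 h treatment, single concentration, percent growth endpoint.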 The source made the active and inactive calls. How the source made its calls: active means growth percent below 10; inactive means the rest.

Tested on: HT29 colon
Assay: NCI-60 one-dose screen, 48 h (100 = growth as untreated, 0 = no growth, -100 = all killed)
Settings: 10 µM unless noted

Structure (SMILES) | growth
CNc1sc(S(=O)(=O)NC)nc1S(=O)(=O)c1ccc(C)cc1 | 107% (inactive)
COc1cccc(N2CCN(C3=C(Cl)C(=O)c4ncccc4C3=O)CC2)c1 | 108% (inactive)
O=C1[C@@H]2Cc3c([nH]c4ccccc34)[C@@H](c3ccc(Cl)cc3)N2C(=O)CN1C1CCN(Cc2ccccc2)CC1 | -28.4% (active)
CC(=O)OCCCCN1C=C/C(=C\C(=O)n2ccc3ccccc32)c2ccccc21 | 113% (inactive)
CN1CCN(c2ccc(Nc3nc(NCCNS(=O)(=O)c4ccc5ccccc5c4)c4sccc4n3)cc2)CC1 | 8.55% (active)
CC1=C(C)C(=O)C(Nc2ccc3c(c2)OCCO3)=C(Br)C1=O | 108% (inactive)
C=C(C)[C@@H]1CC[C@]2(C(=O)NC3CCCCC3)CC[C@]3(C)[C@H](CC[C@@H]4[C@@]5(C)CC[C@H](N)C(C)(C)[C@@H]5CC[C@]43C)[C@@H]12 | 71.8% (inactive)
CCOC(=O)c1c(NC(=O)c2ccc(C(F)(F)F)cc2)sc2c3c(ccc12)OCN(C)C3 | -81% (active)
C#CCN(C)CCCOc1ccc(NCc2ccc(/C=C/C(=O)NO)cc2)cc1Cl | 8.52% (active)
COc1cc(/C=N\NC(=O)c2ccc3nc(-c4ccc(Br)cc4)[nH]c3c2)cc(OC)c1OC | 25.3% (inactive)
C=C1CCc2nc(SCC(=O)O)ccc2N1 | 109% (inactive)
CN1CCC[C@]2(C)[C@H]3CC[C@@H]4[C@@H]5[C@H]6OC[C@@]5(CCC6(C)C)CC[C@@]4(C)[C@]3(C)CC[C@H]2C1(C)C | 21.6% (inactive)
C=C(C=O)[C@@H]1CC[C@]2(C(=O)O)CC[C@]3(C)C(CC[C@@H]4[C@@](C)(CCC#N)[C@H](C(=C)C=O)CC[C@]43C)[C@@H]12 (stereo partly drawn) | 0.538% (active)
NCCNC(=O)c1cccc(COc2ccccc2NC(=O)c2cc(Cl)c(Cl)[nH]2)c1 | 109% (inactive)
COc1ccc(C2c3[nH]c4ccc(Cl)cc4c3CCN2c2oc(CO)nc2C#N)cc1 (stereo not drawn) | 22.9% (inactive)
CN(C)c1ccc(-c2cc(-c3c[nH]c4ccccc34)nc(N)c2C#N)cc1 | 11.3% (inactive)
COc1ccccc1/C=C1\Oc2ccc(O)c(O)c2C1=O | 105% (inactive)

Structure (SMILES) | growth
CCCCCc1ccc(S(=O)(=O)Nc2cc(-c3csc(N)n3)ccc2OC)cc1 | 114% (inactive)
O=C(O)c1ccc(-n2c(=O)n(-c3cccc(C(F)(F)F)c3)c(=O)c3cc(-c4ccc(F)cc4F)ccc32)cc1 | 48.5% (inactive)
Nn1c(=O)n(-c2cccc(C(F)(F)F)c2)c(=O)c2cc(-c3ccc(F)cc3F)ccc21 | 60.8% (inactive)
CCCCN1C(=O)/C(=c2\sc3n(c2=O)C2C(NN=3)N(CC)C(=O)N2CC)c2cc(C)ccc21 (stereo not drawn) | 102% (inactive)
CC(C)[C@H]1c2[nH]c3ccccc3c2C[C@H]2C(=O)N(CCCCCCC(=O)NO)CC(=O)N12 | 77.4% (inactive)
O=C(N/N=C\c1ccc(F)cc1)c1ccc2nc(-c3ccc(Br)cc3)[nH]c2c1 | -58.9% (active)
NC1[C@H]2CN(c3cnc(C(=O)Nc4cc(F)cc5cccnc45)cn3)C[C@@H]12 (stereo partly drawn) | 26.9% (inactive)
Cc1ccsc1[C@H]1c2[nH]c3ccccc3c2C[C@H]2C(=O)N(CCCCCCC(=O)NO)CC(=O)N12 | 87.3% (inactive)
CC(=O)N(O)CCCCCNC(=O)CCC(=O)N(O)CCCCCNC(=O)CCC(=O)N(O)CCCCCN(CCCCCCCCCC[P+](c1ccccc1)(c1ccccc1)c1ccccc1)CCCCCCCCCC[P+](c1ccccc1)(c1ccccc1)c1ccccc1 | 5.49% (active)
O=c1nc(Nc2ccc([N+](=O)[O-])cc2O)sc2ccccc12 | 81.7% (inactive)
Cc1cc2nc(C(Cl)Cl)nc(-c3ccc(S(=O)(=O)N(C)C)cc3)n2n1 | 18% (inactive)
C/C(CC1(O)C(=O)Nc2ccccc21)=N\O (stereo not drawn) | 104% (inactive)
C[C@]12CC[C@H]3[C@@H](CC=C4C[C@@H](O)CC[C@@]43C)[C@@H]1CC[C@@H]2[C@](C)(O)CCc1cccnc1 | 69.1% (inactive)
O=C(CSc1nnc(-c2cccs2)n1-c1ccccc1)Nc1ccccc1F | 75.1% (inactive)
CC(=C(c1ccc(OCCCN(C)C)cc1)c1ccc(OCCCN(C)C)cc1)c1ccc(Cl)cc1 | 45.7% (inactive)
O=C(CSc1nc2ccccc2c(=O)n1-c1ccc(Cl)c(Cl)c1)Nc1ccc(S(=O)(=O)Nc2ccc(Cl)nn2)cc1 | 96.6% (inactive)
